mHTT CaM bind – inhibitors of human mutant huntingtin-calmodulin interaction | hit rate 3.6% among 190,000 | AlphaScreen His-mHTT/GST-CaM binding, luminescence | AID 1671202 | inhibition, % at 15 µM | P42858
Pf apPOL block – Pf-apPOL DNA polymerase inhibition | Recombinant Pf-apPOL, molecular beacon fluorescence, 1.5 h | hit rate 0.25% among 210,000 | inhibition, % at 10 µM
Large screens that a line does not name were inactive. Many of the other results were omitted from the sample, so hits are more common in it than they were. Rule as the data show it: active = inhibition above about 50%; inactive = the rest.

CCCCN(CC)S(=O)(=O)c1ccc(C(=O)Nc2nc(-c3ccccn3)cs2)cc1	mHTT CaM bind 96
O=C(Nc1c(-c2ccc(Cl)cc2)nc2ccccn12)C(Cl)Cl	none
CC(C)[C@H]1COCCS(=O)(=O)N1Cc1ccccc1-c1cccc2c1oc1ccccc12	mHTT CaM bind 53.1
CC(=O)N1CCc2ccccc2C1C(=O)N1CCN(c2ccc(F)cc2)CC1 (stereo unspecified)	none
O=C(CCSc1ccccc1)NCCOc1ccc(-c2ccccn2)nn1	mHTT CaM bind 100
O=[N+]([O-])c1cc(CN2CCCC2)c2cccnc2c1O	mHTT CaM bind 100
O=C(CC1(O)C(=O)N(Cc2ccc(Cl)cc2)c2ccccc21)c1cccnc1 (stereo unspecified)	none
COc1ccc(-c2coc3c4c(ccc3c2=O)OCN(C2CCCCC2)C4)cc1	none
CSc1nc2ccccc2n1CC(=O)Nc1ccc(F)cc1	none
CCn1ccc2sc(C)c(C(=O)N3CCN(c4ccccc4)CC3)c2c1=O	mHTT CaM bind 58.6
c1ccc(C2=NCCn3cccc32)cc1	none
Cc1cc(C)cc(N2CC(C(=O)N(C)Cc3ccccc3)CC2=O)c1 (stereo unspecified)	none
COc1ccc(NC(=O)CN2C(=O)C(c3ccccc3)=NC23CCC(C)CC3)cc1Cl (stereo unspecified)	none
CC(NC(=O)c1cc2c(s1)CN(C1CC1)C2)c1ccccc1 (stereo unspecified)	none
Cc1ccnc(N2CCC(C(=O)NCC3CCN(Cc4cccc(Cl)c4)CC3)CC2)n1	none
CC(C)c1ccc(N=Cc2c[nH]c3ccccc23)cc1	none
O=C1CSC(c2cn(-c3ccccc3)nc2-c2ccc(Cl)cc2)N1Cc1cccnc1 (stereo unspecified)	mHTT CaM bind 58
O=C(CS(=O)(=O)Cc1ccccc1)Nc1nc2c(s1)COc1ccccc1-2	none
O=C(Nc1cccc(-c2nc3ccccc3[nH]2)c1)c1ccc(Br)o1	Pf apPOL block 102.4
COc1ccc(Nc2nc(Cl)nc(Nc3cccc([N+](=O)[O-])c3)n2)cc1	mHTT CaM bind 78
O=C(CN1N=C(c2ccc(Cl)cc2)CCC1=O)NCc1ccccc1Cl	none
COc1ccc(C2CC(c3cc(Cl)ccc3O)=NC3(CCN(C(C)=O)CC3)N2)cc1 (stereo unspecified)	mHTT CaM bind 100
N#CC1=C2NC(=O)c3c(sc4c3CCCCC4)N2C2=C(C(=O)CCC2)C1c1cccnc1 (stereo unspecified)	none
CCOc1ccccc1NC(=O)c1c(NC(=O)CN2CCOCC2)sc2c1CCC2	none
COc1ccccc1C(=O)Nc1cc(Br)cc2cccnc12	none
O=[N+]([O-])c1cccc(C2N(c3ccccc3)CCN2c2ccccc2)c1	none (no result: mHTT CaM bind)
O=C(CCCc1ccccc1)Nc1cccc([N+](=O)[O-])c1	none
O=C(c1ccsc1)N1CCCC(c2ccnc(Nc3cccc(F)c3)n2)C1 (stereo unspecified)	mHTT CaM bind 67.4
Cc1c(Cl)cccc1NC(=O)c1cc(S(=O)(=O)N2CCCCC2)ccc1F	none
O=C(NNS(=O)(=O)c1ccc(Cl)cc1)c1ccc([N+](=O)[O-])cc1	none (no result: mHTT CaM bind)
COc1ccc(CCN2CC(C(=O)NC3CCCCCC3)CC2=O)cc1OC (stereo unspecified)	none
Cc1ccc(S(=O)(=O)N(/C=C2\Sc3ccccc3C2=O)c2ccc([N+](=O)[O-])cc2)cc1	mHTT CaM bind 60.0
Cc1cccc(-c2nc(Cn3ccnc3C)no2)c1	none
Cn1c(=O)c2c(ncn2CC(=O)NCc2ccc(Cl)cc2)n(C)c1=O	none
O=C(c1cc2ccccc2[nH]1)N1CCC2(CC1)NC(=O)N(Cc1ccc(Cl)cc1)C2=O	mHTT CaM bind 99.0
CCOC(=O)N1CCN(c2nc(-c3ccc(C)cc3)nc3ccccc23)CC1	none
Cc1cccc(C(=O)N(Cc2ccccc2)Cc2ccccc2)c1	none
CCC(=O)NC(c1ccccc1Cl)c1cc(Cl)c2cccnc2c1O (stereo unspecified)	mHTT CaM bind 100.0
CS(=O)(=O)N1CCC(C(=O)Nc2nnc(SCC(=O)NC3CCCC3)s2)CC1	none
NC(=Nc1nc2ccccc2o1)NC(=O)c1ccco1	none
O=C(Cc1cccs1)N1CCCC(c2ccnc(Nc3cccc(F)c3)n2)C1 (stereo unspecified)	mHTT CaM bind 75
Cc1nc(Nc2ccccn2)sc1C(=O)N1CCc2ccccc2C1	none
COc1ccc(-c2nc3ccc(N=Cc4cc5c(cc4[N+](=O)[O-])OCO5)cc3o2)cc1	none
CCOc1ccccc1C(=O)N1CCN(c2ccc(Cl)cc2)CC1	none
O=C1C=CC(=NS(=O)(=O)c2ccccc2)C=C1Br	mHTT CaM bind 57
COc1ccc(N2C(=O)CSC2c2ccccc2Br)cc1Cl (stereo unspecified)	none
O=C(O)CCC(=O)N1N=C(c2cccs2)CC1c1cc2ccccc2nc1Cl (stereo unspecified)	none
Cc1cccc([C@H]2[C@@H]3C=CCC[C@@]3(C)C(=O)N2Cc2ccccc2)c1	none
CN(C)c1ccc(CCCNS(=O)(=O)c2ccc(Cl)s2)cc1	mHTT CaM bind 65
c1csc(C2Nc3cccc4cccc(c34)N2)c1	mHTT CaM bind 50 (no result: Pf apPOL block)
O=C(NCCc1cccs1)C12CC3CC(CC(C3)C1)C2	none (no result: Pf apPOL block)

Screening results from PubChem BioAssay.
